Measured values taken from PMC12136788.
Positions count from the first letter of the chain named. Over roughly 24,000 sequences, “enrichment r” has its median near 0.99; the highest 2% begin near 3.7. The sample as a whole holds a higher share of the highest values than the screen did.

T1: UNK ZnF1-3 (human, UniProt Q9C0B0 31-174)
T1 sequence: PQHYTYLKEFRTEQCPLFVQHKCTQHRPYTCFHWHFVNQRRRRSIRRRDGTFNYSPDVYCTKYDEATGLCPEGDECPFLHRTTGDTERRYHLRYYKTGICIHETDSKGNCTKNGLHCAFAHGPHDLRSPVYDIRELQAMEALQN

B1: chr14:89338683:89338684:+_ENSG00000165533_ENST00000346301|hu_hu|hu_hu_hu_mus_False|58_68 (ssRNA)
RNA: GGGAGUUCUACAGUCCGACGAUCGUGGUUGUUGUGGACCAGGGCCAGCCUGAAGCAUUGGUGGGCCAAAUUUGUAUCUCCUAUUCCCACAGCUAUGUGCCCCAGGUUGUACCAGACAUCAGCUGCCUCUUCUUCAUUUUCAGCCAACAGAGGAUUGAGCAUCA
B2: chr9:109937893:109937894:+_ENSMUSG00000032479_ENSMUST00000165876|mus_mus|motif|central (ssRNA)
RNA: GGGAGUUCUACAGUCCGACGAUCUUCACGUGGUUUUUCUUCAGUCUGUACAGUUCCUUUGUCUUUAAUUGGAACUGUUGCGGCUUUUGUUUCCAAGGGCAGUGCAAGAUCGGAGGCUGGAGCCAUGCUGUUGUCCACAAUCAGCAACAGAGGAUUGAGCAUCA
B3: 126495366_126496508_792_3pUTR_ENSMUSG00000040502_ENSMUST00000040307|mouse|control|control (ssRNA)
RNA: GGGAGUUCUACAGUCCGACGAUCAUUAGGCAGGGUUGGUGUGUGCAACGCACUGAGCCGUCACAGCGGCAAGGGCUCAGGAGCUCCCCCUGCUCCGGGCCUUGGAAGCAGAUCCUGCACUGGGGGGUUCGGAGCCCACUGUCCCAACAGAGGAUUGAGCAUCA
B4: chr7:149838571:149838572:-_ENSMUSG00000048583_ENSMUST00000000033|mus_mus|motif|central (ssRNA)
RNA: GGGAGUUCUACAGUCCGACGAUCCAUGUAUCACUUGGCAGUGCCAUCUCCUUAUCUGGCCAAACUUAUUCUACACUGGCGGGUCAUUGGUCCUCAUGGCGGGGGUGGUUGGGGAGCACCGGGCUCACCAUGUGGACAGGUGCUCAACAGAGGAUUGAGCAUCA
B5: chr6:74304526:74304527:-_ENSG00000119899_ENST00000355773|hu_mus|motif|central (ssRNA)
RNA: GGGAGUUCUACAGUCCGACGAUCCAAGUUUAUCAGUGUGUGUGUGUGUGUGUGUGUCCAUUUCAGCUUCAUUUCCGGUGCCCUUACCUUAUAUCAUACUGCCUUUCCUGCAGCCUGAUAUGUGAACCCAGUAUACGGCCUGGCCAACAGAGGAUUGAGCAUCA
B6: chr5:137088537:137088538:-_ENSG00000177733_ENST00000314940|hu_mus|motif|central (ssRNA)
RNA: GGGAGUUCUACAGUCCGACGAUCUCCCGCCCGCCCACCCGCCCCCCCAAAAAACACAAAUUAAAACAAGACAUUUUUUUGCGGGUAUAAAAACGACCAAGGUCCAAGUAAUAAUAAAAAAAUAGAGUCCAUCAAUGACUGUAACAACAGAGGAUUGAGCAUCA
B7: chr4:57314706:57314707:+_ENSG00000128050_ENST00000264221|hu_mus|hu_hu_hu_mus_True|88_98 (ssRNA)
RNA: GGGAGUUCUACAGUCCGACGAUCCAGAAUUUCAAAAAUAGCCUGUGUAGCAUGACUCAUGAUGUCCACUUCAGUCUGCCCUAUAACAAGGCCAGCAAAACAGAAUUUUGCAGCAAUGAGUUGCUCCUCAGACCACUGUGGAUCCAACAGAGGAUUGAGCAUCA
B8: chr9:15470827:15470828:-_ENSG00000164985_ENST00000397519|hu_hu|motif|central (ssRNA)
RNA: GGGAGUUCUACAGUCCGACGAUCGAAUGUCAAGAGAAGGGCCCCAUUCUCAGGGAUAUAACUGCUAUUCCAGUUUAAUAACGGGCUUCAAAACAAAAUGAAUUUUUAUAUUUUCUAGAUGAAUAAUGUACAACCACCAUCUUCCAACAGAGGAUUGAGCAUCA
B9: chr4:57314706:57314707:+_ENSG00000128050_ENST00000264221|hu_mus|hu_hu_hu_mus_True|48_88 (ssRNA)
RNA: B7 RNA with C42U, G90U
B10: chr5:137088537:137088538:-_ENSG00000177733_ENST00000314940|hu_hu|FALSE|FALSE (ssRNA)
RNA: GGGAGUUCUACAGUCCGACGAUCCAGCAAGUUCACUCCCUCCCUCCCCCCAAAAAACACAAAUUAAAACAAGACAUUUUGCUAGUAUAAAAACGACCAAGGUCCAAGUAAUAAUAAAAAAAUAGAGUCCAUCAAUGACUGUAACAACAGAGGAUUGAGCAUCA
B11: chr5:137088537:137088538:-_ENSG00000177733_ENST00000314940|hu_mus|FALSE|FALSE (ssRNA)
RNA: B6 RNA with G82U, G83A
B12: chr5:137088537:137088538:-_ENSG00000177733_ENST00000314940|hu_hu|motif|central (ssRNA)
RNA: B10 RNA with U82G, A83G
B13: chr4:88367131:88367132:-_ENSMUSG00000070923_ENSMUST00000094993|mus_mus|FALSE|FALSE (ssRNA)
RNA: GGGAGUUCUACAGUCCGACGAUCUUGGUAAUUGCUUGCUUCCAAAAGUAAAUUCACACAGGUAUUGUCUGUUCUCAUGAAAUCUACUGUCUGCACAUAGUUGAUGAGAUCCUGUGGUGUCAUCAGUGGAAAGCGAAUAUUCUUCAACAGAGGAUUGAGCAUCA

Target: T1, UNK ZnF1-3
Assay: nsRBNS (natural sequence RNA bind-n-seq); RBNS binding buffer (assumed for nsRBNS): 25 mM Tris pH 7.5, 150 mM KCl, 3 mM MgCl2, 0.01% Triton X-100, 500 ug/ml BSA, 20 U/ml SUPERase-In, 4 C; UNK is unkempt and MSI1 is Musashi-1; names of the RNAs are library labels; protein concentration not given here; high values mean tight binding

Binder | binding signal [enrichment R]
B1 | 0.84
B2 | 0.462
B3 | 0.848
B4 | 0.781
B5 | 0.616
B6 | 3.51
B7 | 0.943
B8 | 1.6
B9 | 0.922
B10 | 5.73
B11 | 9.05
B12 | 6.14
B13 | 0.859
